The record followed here is PMC7862700, “An all-to-all approach to the identification of sequence-specific readers for epigenetic DNA modifications on cytosine”.

Assay in all cases: DAPPL (digital affinity profiling via proximity ligation, sequencing); 10 mM Tris-HCl pH 7.5, 50 mM NaCl, 1 mM DTT, 4% glycerol, room temperature, 30 min; GST-TFs on glutathione beads, 16-mer random dsDNA library, 0.1% formaldehyde crosslink after washing; high values mean tight binding
One assay has as its target T1, FEV (Homo sapiens, UniProt Q99581 1-238).
T1 sequence: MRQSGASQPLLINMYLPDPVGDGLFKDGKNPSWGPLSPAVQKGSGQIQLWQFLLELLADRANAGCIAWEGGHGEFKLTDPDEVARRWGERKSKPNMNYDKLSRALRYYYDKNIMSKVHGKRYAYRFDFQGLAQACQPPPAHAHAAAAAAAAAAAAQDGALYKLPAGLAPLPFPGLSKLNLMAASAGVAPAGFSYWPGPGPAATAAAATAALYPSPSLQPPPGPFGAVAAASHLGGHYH
As to conditions: protein: recombinant; tags: N-terminal GST; dsDNA, one strand shown. In outline:
(§1)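 Binding signal is each hexamer's read frequency for a factor divided by its frequency in the tag-only sample. The factors were GST-fused human transcription factors from yeast, captured on glutathione beads, DNA-barcoded and pooled with that sample. Pools were incubated with 200 nmole of a random double-stranded 16-mer DNA library in Tris/NaCl/DTT/glycerol buffer at room temperature for 30 min, then washed, crosslinked with 0.1% formaldehyde, proximity-ligated with BsaI/T4 ligase (1 h, 37 °C), PCR-amplified and sequenced on an Illumina NextSeq500.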

Another assay addresses ETV5 (Homo sapiens, UniProt P41161 1-510). As to conditions: protein: recombinant; tags: N-terminal GST; dsDNA, one strand shown. In outline:
as §1

A further assay deals with HSF1 (Homo sapiens, UniProt Q00613 1-529). The conditions noted are these: protein: recombinant; tags: N-terminal GST; chain copies: 3; dsDNA, one strand shown. Put shortly: as §1
The target of another assay is T2, SPIC (Homo sapiens, UniProt Q8N5J4 1-248).
T2 sequence: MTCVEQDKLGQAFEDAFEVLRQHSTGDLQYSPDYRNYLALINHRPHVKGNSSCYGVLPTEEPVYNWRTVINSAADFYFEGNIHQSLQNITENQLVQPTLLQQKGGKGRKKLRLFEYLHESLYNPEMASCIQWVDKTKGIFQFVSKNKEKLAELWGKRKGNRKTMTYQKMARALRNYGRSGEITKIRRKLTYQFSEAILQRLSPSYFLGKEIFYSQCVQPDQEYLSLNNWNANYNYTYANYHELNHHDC
As to conditions: protein: recombinant; tags: N-terminal GST; dsDNA, one strand shown. In outline: as §1

The target in the next assay is ELF4 (Homo sapiens, UniProt Q99607 1-663). As to conditions: protein: recombinant; tags: N-terminal GST; dsDNA, one strand shown. In outline: as §1
In a further assay the target is T3, ELK4 (Homo sapiens, UniProt P28324-2 1-405).
T3 sequence: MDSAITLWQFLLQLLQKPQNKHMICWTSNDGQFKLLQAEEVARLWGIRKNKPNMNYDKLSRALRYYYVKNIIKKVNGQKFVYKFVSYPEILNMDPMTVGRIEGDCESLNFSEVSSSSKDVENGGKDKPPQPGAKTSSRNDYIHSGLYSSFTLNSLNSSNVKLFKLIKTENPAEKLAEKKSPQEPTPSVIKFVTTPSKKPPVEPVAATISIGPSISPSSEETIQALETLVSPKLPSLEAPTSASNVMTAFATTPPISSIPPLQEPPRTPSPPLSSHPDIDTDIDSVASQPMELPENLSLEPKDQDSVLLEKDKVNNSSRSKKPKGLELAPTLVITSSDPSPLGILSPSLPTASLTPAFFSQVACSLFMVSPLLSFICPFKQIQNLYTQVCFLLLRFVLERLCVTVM
As to conditions: protein: recombinant; tags: N-terminal GST; dsDNA, one strand shown. In outline: as §1

The target in a further assay is T4, ETV2 (Homo sapiens, UniProt O00321 1-342).
T4 sequence: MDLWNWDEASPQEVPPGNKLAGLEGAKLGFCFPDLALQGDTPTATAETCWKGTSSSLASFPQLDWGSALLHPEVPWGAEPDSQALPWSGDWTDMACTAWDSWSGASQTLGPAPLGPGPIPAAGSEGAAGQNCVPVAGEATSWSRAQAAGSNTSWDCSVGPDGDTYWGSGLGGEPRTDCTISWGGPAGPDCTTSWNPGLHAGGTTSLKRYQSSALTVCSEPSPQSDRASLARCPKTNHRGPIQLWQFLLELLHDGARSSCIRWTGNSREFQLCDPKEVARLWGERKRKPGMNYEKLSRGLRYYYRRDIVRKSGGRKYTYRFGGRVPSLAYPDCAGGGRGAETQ
The conditions noted are these: protein: recombinant; tags: N-terminal GST; dsDNA, one strand shown. In outline: as §1

The target in another assay is T5, ELF3 (Homo sapiens, UniProt P78545 1-371).
T5 sequence: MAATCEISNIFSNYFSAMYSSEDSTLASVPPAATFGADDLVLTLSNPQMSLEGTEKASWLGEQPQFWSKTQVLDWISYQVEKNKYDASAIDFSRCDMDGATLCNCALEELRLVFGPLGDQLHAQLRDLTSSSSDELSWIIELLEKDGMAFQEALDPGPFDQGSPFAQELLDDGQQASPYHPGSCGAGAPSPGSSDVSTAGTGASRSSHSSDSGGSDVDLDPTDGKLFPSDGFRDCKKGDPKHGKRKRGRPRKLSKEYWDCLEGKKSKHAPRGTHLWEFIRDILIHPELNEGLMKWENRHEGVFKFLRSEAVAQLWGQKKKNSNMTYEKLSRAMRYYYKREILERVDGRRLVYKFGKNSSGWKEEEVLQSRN
As to conditions: protein: recombinant; tags: N-terminal GST; dsDNA, one strand shown. In outline: as §1

The next assay concerns the target CRX (Homo sapiens, UniProt O43186 1-299). The conditions noted are these: protein: recombinant; tags: N-terminal GST; dsDNA, one strand shown. In outline:
as §1

Another assay addresses ETV1 (Homo sapiens, UniProt P50549 1-477). As to conditions: protein: recombinant; tags: N-terminal GST; dsDNA, one strand shown. Put shortly:
as §1

The target of a further assay is T6, ERF (Homo sapiens, UniProt P50548 1-548).
T6 sequence: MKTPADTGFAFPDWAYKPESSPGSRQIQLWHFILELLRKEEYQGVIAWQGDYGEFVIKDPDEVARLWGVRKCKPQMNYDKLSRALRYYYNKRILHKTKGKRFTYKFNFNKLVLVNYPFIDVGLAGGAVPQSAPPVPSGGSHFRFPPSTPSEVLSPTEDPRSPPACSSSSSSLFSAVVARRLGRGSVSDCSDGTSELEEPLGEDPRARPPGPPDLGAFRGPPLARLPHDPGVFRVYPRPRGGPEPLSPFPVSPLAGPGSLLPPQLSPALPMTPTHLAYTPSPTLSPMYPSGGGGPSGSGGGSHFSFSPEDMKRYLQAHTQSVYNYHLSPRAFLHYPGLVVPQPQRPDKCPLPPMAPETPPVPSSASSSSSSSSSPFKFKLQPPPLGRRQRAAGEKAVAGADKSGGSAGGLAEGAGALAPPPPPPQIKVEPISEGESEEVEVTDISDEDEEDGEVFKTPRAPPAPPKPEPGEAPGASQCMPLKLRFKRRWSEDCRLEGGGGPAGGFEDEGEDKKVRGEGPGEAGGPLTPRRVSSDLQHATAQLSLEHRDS
As to conditions: protein: recombinant; tags: N-terminal GST; dsDNA, one strand shown. Put shortly:
as §1

Another assay addresses T7, ETV3L (Homo sapiens, UniProt Q6ZN32 1-361).
T7 sequence: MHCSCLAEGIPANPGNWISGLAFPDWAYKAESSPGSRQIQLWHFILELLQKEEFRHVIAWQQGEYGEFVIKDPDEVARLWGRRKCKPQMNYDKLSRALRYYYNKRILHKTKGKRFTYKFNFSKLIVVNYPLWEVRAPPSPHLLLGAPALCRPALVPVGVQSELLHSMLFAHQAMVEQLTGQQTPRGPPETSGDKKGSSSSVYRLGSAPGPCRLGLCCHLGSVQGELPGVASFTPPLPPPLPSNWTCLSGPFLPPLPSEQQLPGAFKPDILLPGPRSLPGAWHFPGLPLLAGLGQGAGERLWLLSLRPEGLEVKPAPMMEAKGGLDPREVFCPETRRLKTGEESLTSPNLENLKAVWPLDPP
As to conditions: protein: recombinant; tags: N-terminal GST; dsDNA, one strand shown. Put shortly:
as §1

A further assay deals with T8, ETS2 (Homo sapiens, UniProt P15036 1-469).
T8 sequence: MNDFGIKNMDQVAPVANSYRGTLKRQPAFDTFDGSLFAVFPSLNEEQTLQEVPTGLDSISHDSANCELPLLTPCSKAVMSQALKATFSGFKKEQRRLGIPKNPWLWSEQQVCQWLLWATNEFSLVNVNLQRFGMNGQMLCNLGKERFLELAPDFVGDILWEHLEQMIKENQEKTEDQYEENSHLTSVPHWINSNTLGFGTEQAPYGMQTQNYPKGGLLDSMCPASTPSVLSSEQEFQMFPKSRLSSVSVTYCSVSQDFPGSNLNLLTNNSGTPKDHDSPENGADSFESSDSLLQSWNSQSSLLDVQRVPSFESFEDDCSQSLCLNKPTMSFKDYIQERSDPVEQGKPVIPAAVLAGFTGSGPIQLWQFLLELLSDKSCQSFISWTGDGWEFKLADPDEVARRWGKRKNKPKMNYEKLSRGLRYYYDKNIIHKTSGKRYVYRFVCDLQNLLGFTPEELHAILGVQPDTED
The conditions noted are these: protein: recombinant; tags: N-terminal GST; dsDNA, one strand shown. In outline: as §1

The next assay concerns the target T9, SPDEF (Homo sapiens, UniProt O95238 1-335).
T9 sequence: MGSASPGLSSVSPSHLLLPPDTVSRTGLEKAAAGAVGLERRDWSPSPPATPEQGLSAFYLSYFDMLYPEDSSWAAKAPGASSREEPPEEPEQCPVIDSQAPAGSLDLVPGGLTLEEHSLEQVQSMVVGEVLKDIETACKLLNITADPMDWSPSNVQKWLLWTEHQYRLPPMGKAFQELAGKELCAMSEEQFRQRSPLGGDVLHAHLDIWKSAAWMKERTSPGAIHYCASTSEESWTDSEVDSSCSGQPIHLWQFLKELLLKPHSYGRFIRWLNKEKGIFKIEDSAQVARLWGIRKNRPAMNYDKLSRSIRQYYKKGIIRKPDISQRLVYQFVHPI
The conditions noted are these: protein: recombinant; tags: N-terminal GST; dsDNA, one strand shown. Put shortly: as §1

A further assay concerns the target T10, ETV7 (Homo sapiens, UniProt Q9Y603 1-341).
T10 sequence: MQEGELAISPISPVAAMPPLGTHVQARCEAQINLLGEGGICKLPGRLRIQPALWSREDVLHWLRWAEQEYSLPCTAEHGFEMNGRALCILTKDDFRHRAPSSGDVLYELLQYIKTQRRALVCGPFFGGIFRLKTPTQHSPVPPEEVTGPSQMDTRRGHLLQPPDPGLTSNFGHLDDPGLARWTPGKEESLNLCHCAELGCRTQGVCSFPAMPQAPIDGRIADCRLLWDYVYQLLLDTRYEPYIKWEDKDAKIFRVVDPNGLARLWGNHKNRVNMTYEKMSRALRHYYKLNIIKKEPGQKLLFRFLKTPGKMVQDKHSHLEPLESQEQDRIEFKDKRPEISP
As to conditions: protein: recombinant; tags: N-terminal GST; dsDNA, one strand shown. Put shortly:
as §1

The next assay has as its target T11, ELF5 (Homo sapiens, UniProt Q9UKW6-2 1-255).
T11 sequence: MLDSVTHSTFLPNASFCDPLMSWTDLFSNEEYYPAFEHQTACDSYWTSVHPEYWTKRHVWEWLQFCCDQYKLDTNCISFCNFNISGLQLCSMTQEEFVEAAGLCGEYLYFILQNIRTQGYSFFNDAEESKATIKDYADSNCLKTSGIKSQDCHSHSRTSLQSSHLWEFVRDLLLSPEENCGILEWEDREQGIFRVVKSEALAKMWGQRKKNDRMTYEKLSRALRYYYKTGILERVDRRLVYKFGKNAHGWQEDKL
As to conditions: protein: recombinant; tags: N-terminal GST; dsDNA, one strand shown. In outline:
as §1

Another assay has as its target T12, ETV3 (Homo sapiens, UniProt P41162-2 1-143).
T12 sequence: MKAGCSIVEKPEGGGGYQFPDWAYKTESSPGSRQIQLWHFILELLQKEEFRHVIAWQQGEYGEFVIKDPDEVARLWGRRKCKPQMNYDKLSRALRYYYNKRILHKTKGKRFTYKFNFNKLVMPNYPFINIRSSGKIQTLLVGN
The conditions noted are these: protein: recombinant; tags: N-terminal GST; dsDNA, one strand shown. In outline:
as §1

The next assay has as its target ETV6 (Homo sapiens, UniProt P41212 1-452). As to conditions: protein: recombinant; tags: N-terminal GST; dsDNA, one strand shown. In outline: as §1

Chain of ELF4 (Q99607 whole entry): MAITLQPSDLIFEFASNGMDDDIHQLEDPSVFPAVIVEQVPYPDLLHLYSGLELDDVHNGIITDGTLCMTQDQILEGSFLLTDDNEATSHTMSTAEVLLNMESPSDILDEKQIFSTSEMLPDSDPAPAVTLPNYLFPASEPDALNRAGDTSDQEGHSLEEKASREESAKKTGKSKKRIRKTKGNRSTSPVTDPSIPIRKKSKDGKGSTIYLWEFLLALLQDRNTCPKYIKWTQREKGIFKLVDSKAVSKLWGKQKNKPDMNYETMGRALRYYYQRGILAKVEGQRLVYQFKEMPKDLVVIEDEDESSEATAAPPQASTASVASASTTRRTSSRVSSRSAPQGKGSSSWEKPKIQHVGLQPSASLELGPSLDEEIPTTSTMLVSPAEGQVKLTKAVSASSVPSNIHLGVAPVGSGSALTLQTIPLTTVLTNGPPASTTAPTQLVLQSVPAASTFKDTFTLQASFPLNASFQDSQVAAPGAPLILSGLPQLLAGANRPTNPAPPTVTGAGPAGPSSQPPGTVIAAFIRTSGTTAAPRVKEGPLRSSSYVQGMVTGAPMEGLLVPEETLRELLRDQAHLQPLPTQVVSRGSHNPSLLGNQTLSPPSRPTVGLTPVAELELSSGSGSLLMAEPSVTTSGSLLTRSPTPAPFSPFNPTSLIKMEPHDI
Chain of CRX (O43186 whole entry): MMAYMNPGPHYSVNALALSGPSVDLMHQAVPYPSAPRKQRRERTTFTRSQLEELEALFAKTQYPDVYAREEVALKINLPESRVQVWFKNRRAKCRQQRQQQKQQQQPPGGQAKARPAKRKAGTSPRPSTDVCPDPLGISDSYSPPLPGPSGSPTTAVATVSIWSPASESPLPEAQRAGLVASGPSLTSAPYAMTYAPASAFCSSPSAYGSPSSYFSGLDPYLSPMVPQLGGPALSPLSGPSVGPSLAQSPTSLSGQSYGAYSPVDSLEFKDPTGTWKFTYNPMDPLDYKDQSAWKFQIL
Chain of ETV1 (P50549 whole entry): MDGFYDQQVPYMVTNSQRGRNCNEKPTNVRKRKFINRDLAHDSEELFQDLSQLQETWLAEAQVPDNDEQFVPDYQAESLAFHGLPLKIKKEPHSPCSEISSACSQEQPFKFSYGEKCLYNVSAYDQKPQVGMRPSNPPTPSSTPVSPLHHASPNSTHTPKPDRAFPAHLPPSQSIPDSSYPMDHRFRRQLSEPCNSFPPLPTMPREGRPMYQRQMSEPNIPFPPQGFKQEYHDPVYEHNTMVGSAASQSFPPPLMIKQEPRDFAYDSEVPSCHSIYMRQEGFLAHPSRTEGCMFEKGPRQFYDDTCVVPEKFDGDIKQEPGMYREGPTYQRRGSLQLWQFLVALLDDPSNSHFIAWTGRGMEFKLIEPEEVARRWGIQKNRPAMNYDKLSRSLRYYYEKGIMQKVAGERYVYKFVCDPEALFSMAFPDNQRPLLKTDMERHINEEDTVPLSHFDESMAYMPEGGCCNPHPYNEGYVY
Chain of ETV5 (P41161 whole entry): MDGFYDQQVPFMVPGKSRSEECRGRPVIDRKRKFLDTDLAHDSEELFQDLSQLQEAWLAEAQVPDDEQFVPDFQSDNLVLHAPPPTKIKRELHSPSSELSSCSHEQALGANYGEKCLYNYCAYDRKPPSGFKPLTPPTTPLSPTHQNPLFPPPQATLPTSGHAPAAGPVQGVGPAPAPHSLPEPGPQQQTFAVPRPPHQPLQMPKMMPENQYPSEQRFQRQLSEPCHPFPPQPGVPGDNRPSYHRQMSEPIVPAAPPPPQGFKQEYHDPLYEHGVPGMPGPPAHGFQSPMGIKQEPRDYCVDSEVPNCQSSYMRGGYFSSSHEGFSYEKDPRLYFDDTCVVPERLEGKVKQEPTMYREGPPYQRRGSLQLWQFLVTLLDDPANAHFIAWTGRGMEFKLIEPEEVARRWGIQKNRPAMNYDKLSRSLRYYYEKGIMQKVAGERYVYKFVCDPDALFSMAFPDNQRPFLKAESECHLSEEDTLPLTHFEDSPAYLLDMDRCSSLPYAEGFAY
Chain of HSF1 (Q00613 whole entry): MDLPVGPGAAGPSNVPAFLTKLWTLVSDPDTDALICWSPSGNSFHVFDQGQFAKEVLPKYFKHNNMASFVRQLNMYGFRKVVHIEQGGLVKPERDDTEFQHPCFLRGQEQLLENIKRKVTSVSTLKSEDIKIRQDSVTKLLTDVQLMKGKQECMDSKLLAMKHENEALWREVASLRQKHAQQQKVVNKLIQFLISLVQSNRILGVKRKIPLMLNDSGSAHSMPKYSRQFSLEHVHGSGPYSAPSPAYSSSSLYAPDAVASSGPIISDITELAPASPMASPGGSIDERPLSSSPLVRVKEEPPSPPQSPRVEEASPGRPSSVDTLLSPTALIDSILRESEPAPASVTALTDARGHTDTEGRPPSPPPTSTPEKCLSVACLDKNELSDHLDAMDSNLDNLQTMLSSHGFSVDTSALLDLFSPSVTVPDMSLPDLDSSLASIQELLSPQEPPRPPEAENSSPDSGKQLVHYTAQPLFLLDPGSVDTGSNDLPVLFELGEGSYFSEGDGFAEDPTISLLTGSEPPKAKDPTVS
Chain of ETV6 (P41212 whole entry): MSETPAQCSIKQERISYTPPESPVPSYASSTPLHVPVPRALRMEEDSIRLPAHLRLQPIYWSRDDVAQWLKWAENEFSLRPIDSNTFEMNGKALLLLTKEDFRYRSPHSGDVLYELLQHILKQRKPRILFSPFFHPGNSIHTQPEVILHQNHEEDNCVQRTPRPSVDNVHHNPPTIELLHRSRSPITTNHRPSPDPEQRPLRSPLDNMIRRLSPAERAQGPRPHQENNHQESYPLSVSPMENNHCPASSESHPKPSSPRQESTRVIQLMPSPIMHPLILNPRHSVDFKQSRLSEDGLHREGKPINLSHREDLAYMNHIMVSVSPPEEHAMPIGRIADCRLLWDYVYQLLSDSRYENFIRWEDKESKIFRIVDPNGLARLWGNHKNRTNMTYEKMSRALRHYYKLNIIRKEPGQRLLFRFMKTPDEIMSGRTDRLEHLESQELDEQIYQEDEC

Turning to TAGCTA, the binding signal with FEV is 1.22 fold enrichment (6-mer frequency, TF over GST control); with ETV5, 1.24 fold enrichment (6-mer frequency, TF over GST control); in the assay with HSF1 it was 1.47 fold enrichment (6-mer frequency, TF over GST control); in the assay with SPIC, 1.22 fold enrichment (6-mer frequency, TF over GST control); in the assay with ELF4 it was 1.28 fold enrichment (6-mer frequency, TF over GST control); with ELK4 it was 1.3 fold enrichment (6-mer frequency, TF over GST control). Besides, the binding signal with ETV2 was 1.27 fold enrichment (6-mer frequency, TF over GST control); with ELF3 it was 1.17 fold enrichment (6-mer frequency, TF over GST control); in the assay with CRX, 1.58 fold enrichment (6-mer frequency, TF over GST control); with ETV1 it was 1.27 fold enrichment (6-mer frequency, TF over GST control); with ERF it was 1.23 fold enrichment (6-mer frequency, TF over GST control); with ETV3L, 1.24 fold enrichment (6-mer frequency, TF over GST control). Besides, the binding signal with ETS2 was 1.28 fold enrichment (6-mer frequency, TF over GST control); with SPDEF, 1.08 fold enrichment (6-mer frequency, TF over GST control); in the assay with ETV7, 1.31 fold enrichment (6-mer frequency, TF over GST control); with ELF5 it was 1.16 fold enrichment (6-mer frequency, TF over GST control); with ETV3, 1.18 fold enrichment (6-mer frequency, TF over GST control); with ETV6 it was 1.28 fold enrichment (6-mer frequency, TF over GST control).
